NPR1 antag: Natriuretic polypeptide receptor (hNpr1) antagonism - Primary qHTS; 1.6% of 76,000 active; HEK293 hNpr1 GloSensor cGMP, ANP-stimulated luminescence; Potency, µM (titrated, usually from 46.3 µM), usual class: inhibitors; AID 1347048, 2019; Atrial natriuretic peptide receptor 1 (Homo sapiens), P16066; calls by dose curve; note: nearly all actives have a fitted effect of over 60% in size
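HEK293 cells stably expressing human Npr1 and cGMP GloSensor pGS-40F, loaded 2 h with 2% GloSensor reagent, given compound 30 min at room temperature. Luminescence read before and 20 min after 0.1 nM hNppA.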
3T3 cytotox: Cytotoxic Profiling in NIH 3T3 Cell Line of Diverse Libraries Using Quantitative High-Throughput Screening; Potency, µM (series often up to 96.7 µM), usual class: inhibitors; NIH 3T3 viability, CellTiter-Glo ATP luminescence, 48-72 h; 4.3% of 94,000 active; note: nearly all actives have a fitted effect of over 55% in size
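Cytotoxicity is measured as loss of cellular ATP: NIH 3T3 cells (400/well) are exposed to compound for 48 or 72 hr at 37 °C, then CellTiter-Glo luminescence is imaged after 10 min at room temperature.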
HEK cytotox: Cytotoxic Profiling in HEK 293 Cell Line of Diverse Libraries Using Quantitative High-Throughput Screening; HEK 293 viability, ATP luminescence (CellTiter-Glo), 48-72 h; Potency, µM (titrated, usually from 115 µM), hits mostly inhibitors; 6.6% of 94,000 active; note: nearly all actives have a fitted effect of over 60% in size
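HEK 293 seeded at 250 cells/well receive compound via pintool. After 48 or 72 hr at 37 degree Celsius, 5% CO2 and 95% humidity, CellTiter-Glo is dispensed and luminescence read following 10 min at room temperature.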
Luciferase inh: Firefly luciferase inhibition profiling of diverse chemical library using quantitative high-throughput screening; Luciferin 4-monooxygenase (Photinus pyralis), P08659; purified P. pyralis luciferase, luminescence, biochemical; Potency, µM (doses to about 115 µM), usual class: inhibitors; 2.5% of 76,000 active; AID 1347043, 2019; note: nearly all actives have a fitted effect of over 65% in size
Target sequence (P08659 whole entry, looked up): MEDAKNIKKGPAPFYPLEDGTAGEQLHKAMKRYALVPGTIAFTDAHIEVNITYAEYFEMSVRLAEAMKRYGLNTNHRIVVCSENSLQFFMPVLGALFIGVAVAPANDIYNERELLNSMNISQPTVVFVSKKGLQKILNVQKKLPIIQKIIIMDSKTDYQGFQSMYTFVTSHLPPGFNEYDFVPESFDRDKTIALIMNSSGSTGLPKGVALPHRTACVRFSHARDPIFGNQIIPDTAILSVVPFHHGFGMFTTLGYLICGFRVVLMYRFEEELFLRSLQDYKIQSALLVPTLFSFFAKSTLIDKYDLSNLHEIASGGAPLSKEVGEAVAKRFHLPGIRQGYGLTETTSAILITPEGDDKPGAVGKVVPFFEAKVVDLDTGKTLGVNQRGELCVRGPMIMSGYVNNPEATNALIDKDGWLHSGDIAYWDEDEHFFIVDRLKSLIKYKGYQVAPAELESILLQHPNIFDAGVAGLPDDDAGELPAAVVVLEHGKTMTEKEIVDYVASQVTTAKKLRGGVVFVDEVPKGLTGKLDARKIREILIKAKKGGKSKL
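Inhibitors were tested against purified firefly luciferase in a biochemical, low-substrate format (both substrates at 10uM) and luminescence measured with a CCD imager.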
Hits are given with their value; i = inactive; ? = inconclusive; nt = not tested or not shown. A selection: hits, their analogues and other compounds. The true share with any hit is near 11%. Unless noted, calls come from the whole dose curve; as a rule, active = well fitted curve in the direction sought with a large enough effect; inconclusive = small, poorly fitted or top-dose-only effect, or another doubt; inactive = no such curve, though single readings can be large; an effect the other way counts as inactive or inconclusive.

SMILES	NPR1 antag	3T3 cytotox	HEK cytotox	Luciferase inh
Cn1nc(-c2cccc(F)c2)c(N2CCCCC2)c1NC(=O)c1ccccc1F	nt	40µM	40µM	nt
CN(C(=O)[C@@H]1C[C@@H](c2ccc(F)cc2)N([S+](=O)([O-])c2ccccc2)C1)c1ccccc1	i	35µM	?	i
Cn1cc(-c2cccc(OC(F)(F)F)c2)c2nc(CN3CCNC(=O)C3)cn2c1=O	i	100µM	i	i
O=C(NCCc1nc(-c2ccccc2)cs1)c1ccc2nccn2c1	i	?	39.8µM	i
COc1cccc(C(=O)N2CC3(Cc4ccccc4N([S+](C)(=O)[O-])C3)C2)c1	i	i	?	i
O=C(NCc1ccccn1)c1nc2sccn2c1-c1cccc(C(F)(F)F)c1	nt	32µM	?	nt
CCN1CCN(C(=O)CC2CCCN(c3cnn(CC)c(=O)c3)C2)CC1 (centres undefined)	i	i	i	i
COc1ccc(-c2noc([C@@H]3Cc4nc[nH]c4CN3C(=O)c3ccc(F)cc3)n2)cc1	i	?	?	?
N#Cc1cccc(CN2CCOC[C@H]2c2ncc(-c3ccc(Cl)cc3)[nH]2)c1	?	100µM	?	i
CN(C)c1ncc2c(n1)C(C)(C(=O)NCc1cccc(Cl)c1)CCC2 (centres undefined)	i	?	100µM	i
c1ccc(-c2cnc(Nc3ccncc3)c3c2CCO3)cc1	25µM	45µM	79µM	28µM
O=C1NC2(CCN(Cc3ccsc3)C2)OCc2ccccc21 (centres undefined)	i	i	i	i
O[C@@H]1C[C@@H](c2nnc3n2CCN(CC2CCCCC2)C3)N(Cc2ccccc2)C1	i	i	i	i
CS(=O)(=O)N1CCc2ccc(C(=O)Nc3ccc(Cl)c(C(F)(F)F)c3)cc21	?	i	20µM	18µM
Cc1cnc(CNC(=O)c2cc(CN3CCC(Cc4ccccc4)CC3)on2)cn1	i	i	?	i
Cn1cc(-c2cccc(C(F)(F)F)c2)c2nc(CNc3ccccc3)cn2c1=O	i	25µM	50µM	i
Cc1noc(C)c1CN1CCC2(CC1)COCCN2C(=O)c1ccccc1	i	?	?	i
COc1ccc2[nH]cc(CCNC(=O)C3Cn4cccc4C(=O)N3Cc3cccnc3)c2c1 (centres undefined)	i	?	89µM	i
O=C(NCc1cccc(C(F)(F)F)c1)c1ccc2nnc(Cc3ccc(Cl)cc3)n2c1	nt	22.4µM	31.6µM	nt
Cc1nc(-c2ccc(C(C)N3CCCCC3)cc2)c(C#N)cc1C(=O)O (centres undefined)	i	i	?	i
COc1ccc(C(=O)NCCC2CCN(C(=O)Nc3ccc(C)c(F)c3)CC2)cc1	i	?	i	3.5µM
Cc1cn2nc(C(=O)Nc3ccc(Cl)cc3)cc2c(N(C)Cc2ccccc2)n1	i	i	i	i
COc1ccc(CC(=O)N2CCc3cn(C)c4cccc(c34)C2)cc1	i	?	?	i
CN(C)C(C(=O)NCc1cc(F)c(F)c(F)c1F)c1cccc(F)c1 (centres undefined)	i	i	i	i
COc1cc(Cl)c(C)cc1NC(=O)CN1C(=O)NC(c2ccc(Cl)cc2)C2=C1COC2=O (centres undefined)	i	17.8µM	15.8µM	i
SMILES	NPR1 antag	3T3 cytotox	HEK cytotox	Luciferase inh
COC(=O)[C@@H]1Cc2c([nH]c3ccccc23)[C@H]2C[C@H](NCCN3CCOCC3)C[C@@H](c3ccc(F)cc3)N21	i	25.1µM	20µM	i
COCCN1CCCCC(CC(=O)Nc2cc(C)c(Cl)cc2OC)C1=O (centres undefined)	i	i	?	i
C[C@H](C(=O)N1Cc2ccccc2CC2(CCN(CC3CCNCC3)CC2)C1)c1ccccc1	nt	14.1µM	?	nt
CC1Oc2ccc(NC(=O)c3ccccc3)cc2CN(Cc2ccc(Cl)cc2)C1=O (centres undefined)	i	?	8.9µM	i
CCc1ccc(NC(=O)N2CCCC(c3noc(COc4ccccc4F)n3)C2)cc1 (centres undefined)	?	?	?	2.24µM
Cc1nn(-c2ccccc2)c2c1C(C1CC1)N(CC1CN(C(=O)C3CCCC3)C1)C2=O (centres undefined)	nt	45µM	?	nt
C[C@@]12CO[C@@H](COc3ccccc3)O[C@@H]1CC[C@]1(C)C2CC[C@@H](O)[C@H]1CC(=O)NCc1cc(F)cc(F)c1 (some centres undefined)	?	?	28.2µM	i
Cc1cc(Cl)ccc1NC(=O)CCn1ccn2nc3c(c2c1=O)CCCC3	i	?	?	i
COCCN1Cc2cc(F)ccc2N(CC(O)Cc2ccccc2)CCC1=O (centres undefined)	nt	i	?	nt
CN1C[C@@H](NS(=O)(=O)c2ccc(F)cc2)C[C@H]1c1nc(-c2cccnc2)no1	i	i	i	i
Cc1ccc(C)c(C(=O)N2CCN(C(=O)c3nnn4c3COC(c3ccccc3)C4)CC2)c1 (centres undefined)	i	i	40µM	i
COc1cccc(N2CCN(C(=O)c3ccc(N4CC5CC(C4)[C@H]4CCCC(=O)N4C5)nc3)CC2)c1 (some centres undefined)	i	i	i	i
COCCC(=O)N[C@H]1CC[C@]2(C)CCC([C@H](C)C(=O)N3CCc4ccccc4C3)[C@H](O)[C@H]2[C@@H]1C (some centres undefined)	i	i	i	i
CCCC(=O)N1CCC(N2C(=O)C3(CCCCC3)C2c2ccncc2)CC1 (centres undefined)	i	i	i	i
CCCCn1c(=O)c(C(=O)N2CCN(C(=O)c3ccc(F)cc3)CC2)nc2cccnc21	nt	i	i	nt
CC(C)(C)c1ccc(-c2cc(C[C@H]3CNCC[C@H]3CC(=O)N3CCCCC3)no2)cc1	i	35.5µM	?	i
Cn1cnc2cc(-c3cccc(F)c3)cc(C(=O)NCc3cccnc3)c21	i	?	?	i
CCCS(=O)(=O)NC[C@@H]1C=C(C)[C@H](Cc2nnc(-c3ccccc3F)o2)C[C@H]1C(C)C	i	25µM	22µM	i
Cc1c(-c2ccc(F)cc2)[nH]c2ccc(CNCc3cnn(C)c3)cc12	i	40µM	40µM	?
Cc1ccc(NC(=O)c2ccc3oc(-c4cccnc4)nc3c2)cc1	nt	i	i	nt
C=CCNC(=O)[C@@H]1Cc2cn(Cc3cc(C)on3)c3cccc(c23)[C@H](CC(C)C)N1	i	79.4µM	70.8µM	i
Clc1ccccc1C1Cn2cnc(-c3nc(-c4ccccn4)no3)c2CO1 (centres undefined)	i	?	?	25µM
Cc1nn(-c2ccccc2)c(C)c1[C@@H]1C=C[C@@H](NC(=O)CC(C)(C)CC(=O)O)C1	i	i	i	i
CC(C)CNC(=O)c1csc(-c2cccc(OC(C)C)c2)n1	i	?	39.8µM	i

Source: PubChem BioAssay (National Center for Advancing Translational Sciences (NCATS))
